{
  "source": "PubChem BioAssay AID651551",
  "about": "(Sanford-Burnham Center for Chemical Genomics, 2012)",
  "data": [
    {"biological_target": "PEG-3 (UniProt Q6IN02)", "experiment": "GAPDH versus PEG-3 reporter suppression – cell-based, luminescence, counter-screen for PEG-3 promoter inhibitor project, SAR follow-up (AID 651551)", "conditions": "HeLa PEG-Prom / GAPDH luciferase reporter, 6 or 24 h, run 3, 6 h; at 99 µM (top of the series)", "units": {"inhibition % (higher = more inhibition)": "%"}, "values": [
      {"smiles": "CCn1cc(C(=O)NCc2ccco2)c(=O)c2cc(S(=O)(=O)N3CCCC3)ccc21", "inhibition % (higher = more inhibition)": 15.2},
      {"smiles": "Cc1cc(NC(=O)c2cccc(C)c2C)n(-c2nc3ccccc3[nH]2)n1", "inhibition % (higher = more inhibition)": 61.3},
      {"smiles": "Cc1ccc(Cl)cc1Nc1nc(-c2sc(NC(=O)c3ccco3)nc2C)cs1", "inhibition % (higher = more inhibition)": 50.8},
      {"smiles": "COc1ccc(-n2nc(C(=O)NCC(=O)Nc3cccc(OC)c3)c3ccccc3c2=O)cc1", "inhibition % (higher = more inhibition)": -17.6},
      {"smiles": "Cc1nc(NC(=O)c2ccccc2)sc1-c1csc(Nc2ccccc2Cl)n1", "inhibition % (higher = more inhibition)": 19.9},
      {"smiles": "Cc1cc(NC(=O)c2ccccc2C)n(-c2nc3ccccc3[nH]2)n1", "inhibition % (higher = more inhibition)": 53.8},
      {"smiles": "O=C(Nc1nc(-c2ccccc2)cs1)c1nn(-c2ccccc2)c(=O)c2ccccc12", "inhibition % (higher = more inhibition)": 11.7},
      {"smiles": "CCCn1nc(C(=O)Nc2nc(-c3ccncc3)cs2)c2ccccc2c1=O", "inhibition % (higher = more inhibition)": 24.5},
      {"smiles": "Cc1nc(NC(=O)c2ccccc2)sc1-c1csc(Nc2cccc(Cl)c2C)n1", "inhibition % (higher = more inhibition)": 49.3},
      {"smiles": "Cc1cc(NC(=O)c2ccccc2C(F)(F)F)n(-c2nc3ccccc3[nH]2)n1", "inhibition % (higher = more inhibition)": 83.9},
      {"smiles": "Cc1nc(NC(=O)c2ccccc2)sc1-c1csc(Nc2ccccc2)n1", "inhibition % (higher = more inhibition)": 27},
      {"smiles": "Cc1cc(NC(=O)c2ccccc2)n(-c2nc3ccccc3n2C)n1", "inhibition % (higher = more inhibition)": 40.4},
      {"smiles": "COc1ccc(-n2nc(C(=O)NCC(=O)Nc3ccc(OC)c(OC)c3)c3ccccc3c2=O)cc1", "inhibition % (higher = more inhibition)": 27},
      {"smiles": "COCCCNC(=O)c1ccc(Cn2c(=O)c3ccccc3n(Cc3ccccc3C#N)c2=O)cc1", "inhibition % (higher = more inhibition)": 12.9},
      {"smiles": "COc1ccc(-n2nc(C(=O)NCC(=O)Nc3cc(OC)c(OC)c(OC)c3)c3ccccc3c2=O)cc1OC", "inhibition % (higher = more inhibition)": 9.38},
      {"smiles": "Cc1cc(NC(=O)c2ccccc2)n(-c2nc3ccccc3[nH]2)n1", "inhibition % (higher = more inhibition)": 76.2},
      {"smiles": "CCCn1nc(C(=O)Nc2nc3ccccc3s2)c2ccccc2c1=O", "inhibition % (higher = more inhibition)": 36.4},
      {"smiles": "CCn1nc(C(=O)Nc2nc(-c3ccccn3)cs2)c2ccccc2c1=O", "inhibition % (higher = more inhibition)": 39.7},
      {"smiles": "COc1ccc(Cl)cc1Nc1nc(-c2sc(NC(=O)c3ccccc3)nc2C)cs1", "inhibition % (higher = more inhibition)": 64.3},
      {"smiles": "O=C(Nc1nccs1)c1nn(-c2ccccc2)c(=O)c2ccccc12", "inhibition % (higher = more inhibition)": 29.3},
      {"smiles": "CCCn1nc(C(=O)Nc2nc(-c3ccccn3)cs2)c2ccccc2c1=O", "inhibition % (higher = more inhibition)": 34.4},
      {"smiles": "O=C(Nc1nc2ccccc2s1)c1nn(-c2ccccc2)c(=O)c2ccccc12", "inhibition % (higher = more inhibition)": -12.9},
      {"smiles": "COc1ccccc1Nc1nc(-c2sc(NC(=O)c3ccco3)nc2C)cs1", "inhibition % (higher = more inhibition)": 15.2}
    ]}
  ]
}
